From PubChem BioAssay
“And” between values parts separate entries of the source, which are not always exact repeats. Equal entries are not always repeated. For some assays here: Potency and affinity values are given separately. Some structures have more than one record in an assay (separate samples or runs), and their calls can disagree. The source made the active and inactive calls. Cut-off read from the data, not from the text of the source, unless noted: active = parasite load remaining mostly below about 12% (no sharp cut-off); inactive = mostly above about 10%. Square brackets hold non-standard residues; d marks the D form. Side chains are listed from the residue outwards. Peptide text beside a SMILES is read from it. * marks the point of attachment. X2 = CCC(C)C(N)C1=NC(C(=O)*)CS1; Orn = NCCC[CH](N)C(=O)O

Key:
[1] = differential killing of epithelial or mesenchymal cells, primary screen, imaging, PC-3E GFP, TEM4-18 mCherry, co-culture (AID 1345086;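 active = compounds killing one labelled cell type while sparing the other, by normalised counts and ratio limits, not self-fluorescent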;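 for all read-outs here: cells exposed to compound for 72 h before imaging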;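 for red/green cell ratio (normalised): normalised mesenchymal count divided by normalised epithelial count so high means epithelial killing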); settings: imaging cell counts, at 1 µM; for red/green cell ratio (normalised): actives lie on both sides, counts scaled to control wells, 1 = unselective
[2] = sensitizers of A549 cells to miR-34 induction, primary screen, imaging, A549 dox-inducible miR-34, nuclei and caspase counts (AID 1347080;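 active = compounds whose cell count with miR-34 switched on is under 0.7 times the count with it off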); settings: A549 miR-34 inducible, Hoechst nuclei count, 48 h
[3] = viability rescue of complex I mutant cybrids, primary screen, cell-based, galactose medium, ATP luminescence (AID 1645843;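 active = z-score of at least 1.8 in each of two replicates, scored against plate mean and spread of sample wells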;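 note: positive z means more ATP and so rescue of galactose-driven cybrid death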); settings: complex I mutant cybrid cells, 72 h, stronger effect = higher value
[4] = polyglutamine-triggered caspase-3 activation inhibitors, cell-based (AID 1583); settings: polyglutamine-induced caspase-3 activation, cell assay; stronger effect = higher value;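 tested at 10 µM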
[5] = suppressors of polyQ aggregation in yeast, 75Q-TubU reporter (AID 1593); settings: Yeast 75Q polyglutamine aggregation reporter
[6] = rescue of polyQ-huntingtin neuronal dysfunction in worms, whole organism, C. elegans mechanosensory neurons, N-terminal huntingtin (AID 1599); settings: touch response, stronger effect = higher value
[7] = inhibitors of mitochondrial cytochrome c release, biochemical, purified mitochondria (AID 1603); settings: stronger effect = lower value;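 note: mouse liver mitochondria challenged with calcium chloride; signal normalized to the plate average as 100%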
[8] = inhibitors of polyQ protein aggregation (AID 1604); settings: polyglutamine-induced protein aggregation inhibition assay; stronger effect = higher value; tested at 2.5 µM
[9] = enhancers of glutamate uptake in motor neurons, MN-1 cell line (AID 1612); settings: MN-1 motor neuron cells, stronger effect = higher value;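 note: tested at 1 µM final; 0% = mean of DMSO vehicle wells on each plate; positive means more glutamate uptake than control and negative means less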
[10] = reducers of polyQ inclusions in PC12 cells, cell-based, NGF-treated PC12, GFPQ80 (AID 1614); settings: PC12 NGF-treated GFP-polyQ80 inclusion reduction;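 note: lower means fewer inclusions and 0 means no inclusions at all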
[11] = suppressors of polyglutamine aggregation in yeast, 75Q-TubH (AID 1616); settings: S. cerevisiae 75Q-TubH polyglutamine aggregation suppression; stronger effect = higher value
[12] = liver-stage malaria parasite growth inhibition, primary screen, cell-based, HepG2, luciferase luminescence, HepG2 viability (AID 624349);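 note: 100% = mean of DMSO negative control wells on the same plate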; settings: P. berghei liver stage in HepG2, luciferase luminescence, concentration not given here; parasite load remaining: stronger effect = lower value; viability: measured here: HepG2 viability without parasites
[13] = measured here: epithelial PC-3E GFP cell survival
[14] = measured here: mesenchymal TEM4-18 mCherry cell survival
[15] = stronger effect = lower value, cell number ratio, induced over uninduced
[16] = measured here: relative caspase fold change +Dox/-Dox
[17] = measured here: total cells with miR-34 induction, stronger effect = lower value
[18] = measured here: total cells without miR-34 induction

Row | Structure (SMILES) | red/green cell ratio (normalised) [1] | normalised cell number [1, 13] | normalised cell number [1, 14] | fold change [2, 15] | fold change [2, 16] | cell count [2, 17] | cell count [2, 18] | z-score [3] | inhibition [4] [%] | score [5] | rescue above control [6] | cytochrome c release ratio [7] | inhibition of aggregation [8] [%] | glutamate uptake change [9] [%] | inclusion score [10] | aggregation suppression score [11] | parasite load remaining [12] | viability [12]
1 | C[C@]12CCC(=O)C=C1CCC1C2C(=O)C[C@@]2(C)C1CC[C@]2(O)C(=O)CO (stereo partly drawn) | 0.7 (inactive) | 1.3 | 0.91 | 0.915 (inactive) | 1.12 | 9120 | 9960 | 0.345 (inactive) |  |  |  |  |  |  |  |  |  | 
2 | O=c1[nH]c(=O)n(C2C[C@@H](O)[C@@H](CO)O2)cc1F (stereo partly drawn) | 0.79 (inactive) | 0.79 | 0.62 | 1.13 (inactive) | 1.5 | 4220 | 3730 |  | -9.47 | 1.23 | -12.2 | 0.97 | 28.2 | 1.59 | 2 | 1.24 | 79.5% (inactive) and 36% (inactive) | 108%
3 | C=C[C@@]1(C)CC(=O)[C@@]2(O)[C@](C)(O1)[C@@H](OC(C)=O)[C@@H](O)C1C(C)(C)CC[C@H](O)[C@@]12C (stereo partly drawn) | 1 (inactive) | 1.25 | 1.26 | 0.888 (inactive) | 3.59 | 11900 | 13400 |  | 4.06 | 1.39 | 0.33 | 0.91 | 15.4 | 15.8 | 1 | 1.2 | 150% (inactive) and 45.5% (inactive) | 93.3% and 96.7%
4 | CC12CCC3C(=CCc4cc(O)ccc43)C1CCC2=O (stereo not drawn) | 1.28 (inactive) | 1.14 | 1.45 | 0.897 (inactive) | 0.851 | 11100 | 12400 |  | -18.1 | 0.86 | 0.8 | 0.66 | 84.7 | 1.39 |  | 0.518 | 112% (inactive) and 14% (inactive) | 72.6% and 110%
5 | CC[C@H]1CN2CCc3cc(OC)c(OC)cc3C2C[C@@H]1CC1NCCc2cc(OC)c(OC)cc21 (stereo partly drawn) | 0.69 (inactive) | 0.22 | 0.15 | 1.07 (inactive) | 1.51 | 2470 | 2320 |  | 43.8 | 1.69 | -0.41 | 1.03 | 67.5 | -39.3 |  | 1.03 | -0.06% (active) and -0.06% (inactive) | 69.1% and 43.7%
6 | C#C[C@]1(OC(C)=O)CCC2C3CCC4=C/C(=N/O)CCC4C3CC[C@@]21CC (stereo partly drawn) | 0.75 (inactive) | 1.02 | 0.76 | 0.914 (inactive) | 2.93 | 11600 | 12700 |  |  |  |  |  |  |  |  |  | 66.7% (inactive) | 100%
7 | CCC(=O)OCC(=O)[C@@]1(OC(=O)CC)[C@@H](C)CC2C3CCC4=CC(=O)C=C[C@]4(C)C3(F)[C@@H](O)C[C@@]21C (stereo partly drawn) | 1.32 (inactive) | 1.03 | 1.37 | 0.918 (inactive) | 2.62 | 7780 | 8480 |  |  |  |  |  |  |  |  |  | 25.9% (inactive) | 83.8%
8 | N[C@H](Cc1cc(I)c(Oc2ccc(O)c(I)c2)c(I)c1)C(=O)O | 0.97 (inactive) | 1.02 | 0.99 | 0.92 (inactive) | 1.64 | 11400 | 12400 |  |  |  |  |  |  |  |  |  | 45.9% (inactive) | 99.9%
9 | C/C=C\C1=C(C(=O)O)N2C(=O)C(NC(=O)C(N)c3ccc(O)cc3)C2SC1 (stereo not drawn) | 1.07 (inactive) | 0.97 | 1.04 | 0.891 (inactive) | 4.02 | 11600 | 13100 |  |  |  |  |  |  |  |  |  | 117% (inactive) and 53.4% (inactive) | 69.3% and 102%
10 | CC(=O)OC1CCC2C3CCc4cc(O)ccc4C3CCC12C (stereo not drawn) | 0.88 (inactive) | 1.2 | 1.05 | 0.907 (inactive) | 3.29 | 8630 | 9520 |  |  |  |  |  |  |  |  |  | 37.6% (inactive) and 33.6% (inactive) | 66.8% and 98%
11 | CCC(C)C(N)C1=NC(C(=O)NC(CC(C)C)C(=O)NC(CCC(=O)O)C(=O)NC(C(=O)NCCCCC2NC(=O)C(CC(N)=O)NC(=O)C(CC(=O)O)NC(=O)C(Cc3cnc[nH]3)NC(=O)C(Cc3ccccc3)NC(=O)C(C(C)CC)NC(=O)C(CCCN)NC2=O)C(C)CC)CS1 (stereo not drawn) (cyclo(DNK([Ile-Glu-Leu-X2])[Orn]IFH); configuration not given here) | 0.87 (inactive) | 1.23 | 1.06 | 0.838 (inactive) | 0.994 | 10300 | 12300 |  |  |  |  |  |  |  |  |  | 93.7% (inactive) and 69.5% (inactive) | 71.2% and 97.2%
